# Measured values taken from PubChem BioAssay (Tox21).
# Records with an inconclusive call do not appear. Values without a mark were called inactive. Calls of active or inactive are those of the source. The call rests on the fitted dose curve.
# Target: Thyrotropin receptor (Homo sapiens) (UniProt P16473)
# Assay: qHTS assay to identify small molecule agonists of the thyroid stimulating hormone receptor (TSHR) signaling pathway (AID 1224843); further: nearly all actives have a fitted effect of over 45% in size
# Details: TSHR-HEK293 cells, cAMP HTRF, agonist mode, 30 min; series mostly up to 92.4 µM; activation: at the top concentration
# Text: National Center for Advancing Translational Sciences [NCATS]
# NIH Chemical Genomics Center [NCGC]
# U.S. Environmental Protection Agency [EPA]
# National Institutes of Environmental Health Sciences [NIEHS]
# National Toxicology Program [NTP]
# U.S. Food and Drug Administration [FDA]
# TSHR is the receptor for thyrotropin (thyroid stimulating hormone or TSH), a member of the glycoprotein hormone family. TSH is released by the anterior pituitary gland and is the main regulator of thyroid gland growth and development. Upon binding circulating thyrotropin, a G-protein signal cascade activates adenylyl cyclase and […] cAMP concentration is increased. cAMP is a key second messenger involved extensively in cellular signal transduction pathways associated with the majority of G-protein coupled receptors (GPCRs). The activation of these GPCRs by neurotransmitters, lipids, nucleotides, peptides and hormones results in the activation or the inhibition of plasma membrane-bound adenylate cyclase through heterotrimeric G-proteins. A cell-based TSHR assay was used to screen the Tox21 10K library for compounds that can modulate TSHR in agonist mode.
# Tox21 Assay Protocol Summary:
# TSHR-Hek293 cells were dispensed at 800 cells/4uL/well in 1536-well white plates using a Multidrop dispenser. […] The plates were incubated at room temperature for 30 min. 2.5 ul/well of cAMP-d2 and 2.5ul/well of anti-cAMP-cryptate was added respectively into the assay plates using a Flying Reagent Dispenser. After 1 hr incubation at room temperature, the fluorescence intensity in the plates was measured using an Envision plate reader. Each test compound was measured at 15 concentrations and in triplicates.
# On the % scale 0 is the no-effect control and ±100 the full control effect; potency means the concentration at half of the fitted maximal effect.
# Thyrotropin receptor (Homo sapiens), sequence (P16473 whole entry, looked up): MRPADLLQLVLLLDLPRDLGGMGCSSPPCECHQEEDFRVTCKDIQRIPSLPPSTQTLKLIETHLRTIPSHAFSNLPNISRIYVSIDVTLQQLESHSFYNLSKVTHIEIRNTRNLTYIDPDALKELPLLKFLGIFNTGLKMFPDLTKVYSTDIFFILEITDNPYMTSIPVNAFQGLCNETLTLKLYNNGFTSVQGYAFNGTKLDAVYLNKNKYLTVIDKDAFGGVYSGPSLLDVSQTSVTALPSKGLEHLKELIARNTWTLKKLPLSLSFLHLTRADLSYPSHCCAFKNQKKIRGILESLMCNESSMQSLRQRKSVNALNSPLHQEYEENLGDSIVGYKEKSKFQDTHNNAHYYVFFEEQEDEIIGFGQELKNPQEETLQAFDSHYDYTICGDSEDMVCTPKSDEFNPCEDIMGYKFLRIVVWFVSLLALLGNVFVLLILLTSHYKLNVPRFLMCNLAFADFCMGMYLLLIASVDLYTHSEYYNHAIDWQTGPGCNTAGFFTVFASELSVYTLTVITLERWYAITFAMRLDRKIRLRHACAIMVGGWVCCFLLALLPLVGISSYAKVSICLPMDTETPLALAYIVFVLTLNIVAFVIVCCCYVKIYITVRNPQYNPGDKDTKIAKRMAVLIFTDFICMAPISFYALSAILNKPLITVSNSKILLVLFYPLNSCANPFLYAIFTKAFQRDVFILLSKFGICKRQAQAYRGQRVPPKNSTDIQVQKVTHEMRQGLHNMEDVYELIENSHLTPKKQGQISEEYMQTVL
SMILES,activation,Potency
Cc1ncc2n1-c1ccc(Cl)cc1C(c1ccccc1F)=NC2,1.85% [at 42.5 µM],–
CC1=NNC(=O)N(/N=C/c2cccnc2)C1,-3.46%,–
ClCC(Cl)Cl,-14%,–
Nc1ccccc1Cl,-2.34%,–
O=CNC(N1CCN(C(NC=O)C(Cl)(Cl)Cl)CC1)C(Cl)(Cl)Cl (stereo not given),-22.1%,–
CCNc1nc(NC(C)C)nc(OC)n1,-1.43%,–
CCC1(c2ccccc2)C(=O)NC(=O)NC1=O,3.8%,–
O=C(CCN1CC1)OCC(CO)(COC(=O)CCN1CC1)COC(=O)CCN1CC1,-8.67%,–
CCCCc1ccc(O)cc1,-4.53%,–
C=CCC1=C(C)[C@@H](OC(=O)[C@@H]2[C@@H](C=C(C)C)C2(C)C)CC1=O,22.2%,–
CC(C)CC#N,-23.6%,–
C1CCC(C2CCCCC2)CC1,7.71%,–
CCCCN(CCCCO)N=O,-4.14%,–
ClCCCN1CCN(c2cccc(Cl)c2)CC1,-0.0448% [at 42.5 µM],–
ClC(Br)Br,-0.989%,–
O=NN1CCN(N=O)CC1,-15.2%,–
O=[N+]([O-])c1cccc2cccnc12,0.544%,–
COc1cccc2c1cc([N+](=O)[O-])c1c(C(=O)O)cc3c(c12)OCO3,-0.493%,–
CS(=O)(=O)c1cc(C(F)(F)F)ccc1C(=O)c1cnoc1C1CC1,-10.7%,–
CN1CCN(C(=O)O[C@H]2c3nccnc3C(=O)N2c2ccc(Cl)cn2)CC1,-4.29% [at 42.5 µM],–

SMILES,activation,Potency
CC(C)CP(=S)(S)CC(C)C,-1.35%,–
COc1cc(OC)nc(Sc2cccc(Cl)c2C(=O)O)n1,-2.06%,–
CCCSP(=O)(OCC)Oc1ccc(Br)cc1Cl (stereo not given),-19.9% [at 42.5 µM],–
CNC(=O)Oc1cccc(C(C)C)c1,-0.505%,–
O=[N+]([O-])c1ccc2c3c(cccc13)CC2,-20%,–
O=C1OC(c2ccc(O)c(S(=O)(=O)O)c2)(c2ccc(O)c(S(=O)(=O)O)c2)c2c(Br)c(Br)c(Br)c(Br)c21,-3.01% [at 42.5 µM],–
BrCCCCCCBr,-5.23%,–
O=C(O)c1ccc2[nH]cc(CCCCN3CC=C(c4ccccc4)CC3)c2c1,-2.13% [at 42.5 µM],–
Cc1cccc(C#N)c1,0.589%,–
CCOC(=O)C1(c2ccccc2)CCN(CCc2ccc(N)cc2)CC1,5.83% [at 42.5 µM],–
OCCBr,12.4%,–
CCCCOP(=O)(O)OCCCC,-11.2%,–
c1cc2c(c(N3CCNCC3)c1)OCCO2,5.69% [at 42.5 µM],–
CCOC(=O)CP(=O)(OCC)OCC,0.0943%,–
CCS(=O)(=O)C(C)(C)S(=O)(=O)CC,-5.88% [at 42.5 µM],–
COc1cc(OC)nc(NC(=O)NS(=O)(=O)c2ncccc2C(=O)N(C)C)n1,-9.38%,–
CCCSC(=O)Cl,2.36%,–
COc1cc(OC)nc(NC(=O)NS(=O)(=O)c2ncccc2OCC(F)(F)F)n1,-24.2%,–
OC(c1ccccc1)(c1ccccc1)C1CCNCC1,3.73% [at 42.5 µM],–
CC(C)(C)NCC(O)c1cc(Cl)c(N)c(Cl)c1 (stereo not given),–,2.1 nM (active)
